Measurements reported in PubChem BioAssay AID1117319 (Southern Research Institute, 2015).
The whole screen tested about 260,000 compounds, of which about 1,500 (0.58%) were called active. Inconclusive results (about 5%) are left out.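 Rule for the calls: active = inhibition above a set limit at one or more doses, reproduced on every date tested; inconclusive = results disagree between test dates, or hit never tested in dose response; inactive = the rest.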 The list is a sample of the results. Potency and affinity values are given separately.

What follows are compounds tested against Virion infectivity factor (Human immunodeficiency virus type 1 group M subtype B (isolate BH10)) + Virion infectivity factor (Human immunodeficiency virus type 1 group M subtype B (isolate BRU/LAI)) + Virion infectivity factor (Human immunodeficiency virus type 1 group M subtype B (isolate PCV12)) + Virion infectivity factor (Human immunodeficiency virus type 1 group M subtype B (isolate HXB2)) + DNA dC->dU-editing enzyme APOBEC-3G (Homo sapiens) (UniProt P69720+P69721+P69722+P69723+Q9HC16) (assay: HIV-1 Vif–A3G interaction blockers – biochemical, TR-FRET, GST-Vif 1-94, biotin-A3G peptide, dose response retest, primary screen (AID 1117319;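 note: Vif residues 1-94 fused to GST binding biotinylated APOBEC3G peptide 110-148; 0% = full assay without inhibitor and 100% = GST in place of GST-Vif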)). Conditions: TR-FRET GST-Vif / biotin-A3G peptide binding; hits give high values.

inhibition, inactive:
Clc1cccc(CSc2nnc(-c3c[nH]c4ccccc34)o2)c1 -5.82%
Cc1ccc(-c2nc(C#N)c(N3CCCCC3)o2)cc1 -10.2%
CC(=O)N1CCc2ccc(NC(=O)c3c(-c4c(Cl)cccc4Cl)noc3C)cc21 -4.69%
O=[N+]([O-])c1ccc2nc(C3CCCCC3)[nH]c2c1 -11.7%
COc1cccc(C(=O)Nc2ccc3nc(N4CCOCC4)cc(C)c3c2)c1 -4.42%
CN(C)/C=C/C(=O)c1ccc(Br)cc1 -1.28%
O=C(NCCO)C1COc2ccccc2O1 (stereo not given) -2.17%
O=C(CSc1nnnn1C1CC1)N1CCN(c2ccccc2F)CC1 -1.62%
On1nnc2c3ccccc3c3ccccc3c21 0.98%
O=C(O)C1CCCCN1C(=O)c1ccc(S(=O)(=O)N2CCCCCC2)cc1 (stereo not given) -3.6%
COc1cc2c(cc1OC)C(=O)CCC2 -1.94%
COc1ccc2c(c1)CCCC(Br)C2=O (stereo not given) 11.8%
O=C(O)c1cccc2c1C(=O)c1ccc(N3CCN(Cc4ccc5c(c4)OCO5)CC3)cc1S2(=O)=O 1.13%
Cc1cccc2cc(CN(CCCO)C(=O)Nc3ccc(Cl)cc3)c(=O)[nH]c12 13.2%
C/C(=N\NC(=O)c1cc(C2CC2)nc2ccccc12)c1ccc(C)s1 5.05%
Cc1c(N=c2c(=O)c3ccccc3c2=O)c(=O)n(-c2ccccc2)n1C 23.7%
Cc1c(N=C2C=CC(=O)c3ccccc32)c(=O)n(-c2ccccc2)n1C 25%
CCC(C)C1=CC(=Nc2c(C)n(C)n(-c3ccccc3)c2=O)C=C(C(C)CC)C1=O (stereo not given) 9.76%
CC1=CC(=Nc2c(C)n(C)n(-c3ccccc3)c2=O)C=C(C)C1=O 16.9%
CC(=O)NC1=NN(C(C)=O)C(C)(c2cccs2)S1 (stereo not given) 2.86%
Cc1cc(=O)oc2cc(NC(=O)c3ccnn3C)ccc12 -5.65%
Cc1ccc(C)c(Cn2nnc3c(=O)[nH]c(C4CCN(S(=O)(=O)c5ccc(S(=O)(=O)NC6CC6)cc5)CC4)nc32)c1 -11.5%
O=C(CN1CCN(S(=O)(=O)c2ccc(Cl)s2)CC1)N1CCOCC1 7.26%
O=C(CN1CCN(S(=O)(=O)c2ccc(Cl)cc2)CC1)NCc1cccs1 0.29%
CC(C)Nc1nc(-c2ccccc2)nnc1-c1ccccc1 -7.57%
O=C(O)/C=C/C(=O)Nc1ccc(SC(F)(F)C(F)(F)C(F)(F)F)cc1 -1.48%
CCN(CC)CCN1C(=O)c2ccccc2NC1c1ccc(F)cc1 (stereo not given) 1.63%
CCN(CC)CCN1C(=O)c2ccccc2NC1c1ccc(C)cc1 (stereo not given) 0.09%
CC/C(C)=N/Nc1ccc(S(=O)(=O)N2CCCC2)cc1[N+](=O)[O-] 0.9%
CC1CCCN(C(=O)c2ccc(CNc3c(N4CCCCC4)c(=O)c3=O)cc2)C1 (stereo not given) 4.47%
CC1CCN(C(=O)c2ccc(CNc3c(N4CCCC4)c(=O)c3=O)cc2)CC1 5.36%
Cn1c(N)c(C(=O)COC(=O)C2CCC(C(C)(C)C)CC2)c(=O)n(C)c1=O (stereo not given) 15.1%
Cn1c(N)c(C(=O)COC(=O)C2CCCC2)c(=O)n(C)c1=O 0.6%
COc1ccc(S(=O)(=O)N2CCC3(CC2)CC(=O)c2ccccc2O3)cc1OC 5.1%
CCN1C(=O)S/C(=C\c2ccc(N3CCOCC3)cc2C)C1=O 15.3%
C=CCN1C(=O)S/C(=C\c2ccc(N3CCOCC3)cc2C)C1=O -1.96%
Cc1cc(=O)oc2c(CN3CCN(C)CC3)c(O)c(Cl)cc12 -0.71%
COc1ccccc1NC(=S)NN1CCN(C)CC1 -0.89%
O=C(Nc1ccc2ccccc2c1)c1cccnc1 -0.18%
Nc1ccc(C(=O)Nc2ccc3nc(-c4cccnc4)[nH]c3c2)cc1 1.2%
CC/C(=N\NC(=O)CSc1ncccn1)c1ccc2c(c1)OCCO2 4.58%
COc1ccc(-n2c(Cc3cc(=O)[nH]c(=O)[nH]3)nnc2SCC(=O)NC2CCCC2)cc1 2.26%
COc1ccc2cc(CN(Cc3ccco3)C(=S)NCC3CCCO3)c(=O)[nH]c2c1 (stereo not given) -22.6%
CC(=O)Nc1ccc(S(=O)(=O)N2CCc3ccccc3C2)cc1 21.6%
O=C(O)Cc1ccc(N=Cc2c(O)ccc3ccccc23)cc1 5.87%
NS(=O)(=O)c1ccc(N=Nc2c(O)c(C(=O)O)cc3ccccc23)cc1 24.6%
Cn1cnnc1SCC(=O)Nc1ccccc1C(=O)NC1CCCC1 7.03%
CC(=O)Nc1cccc(C(=O)NCC2(N3CCCCC3)CCCCC2)c1 3.75%
COc1ccc(Oc2ccc(C(F)(F)F)cc2NC(=O)c2ccc(OC)cc2)cc1 -13.5%
Clc1cccc2sc(N3CCCCC3)nc12 0.64%
Cc1ccccc1N1C(=O)C(Cl)=C(N2CCCCCC2)C1=O 4.9%
CN1CCN(c2ncc(CN3C(=O)c4ccccc4C3=O)s2)CC1 1.36%
CN1CCN(C2=C(Cl)C(=O)N(C3CCCCC3)C2=O)CC1 20.6%
CC(=O)c1cnc(N(C)C)s1 -3.71%
O=Cc1cnc(N2CCCCC2)s1 -7.46%
O=C(CN1CCc2ccccc21)NN1CC(=O)N(c2ccccc2)CC1=O 1.28%
CCOC(=O)c1ccc(NCc2ccncc2)cc1 -1.73%
COC(CN1CCc2c(C)nc3c(C#N)cnn3c21)OC 1.49%
CN(C)S(=O)(=O)c1cc(NC(=O)[C@H](Cc2ccccc2)N2C(=O)c3ccccc3C2=O)ccc1Cl 15.5%
NC(=O)c1sc2nc(-c3ccco3)ccc2c1N 25.6%
Nc1c(C(=O)Nc2ccc(Br)cc2)sc2nc(-c3ccco3)ccc12 4.88%
Cc1ccc(-c2nnc(SCc3ccc(C#N)cc3)n2Cc2ccco2)cc1 21.2%
N#Cc1ccc(CSc2nnc(-c3ccccc3)n2Cc2ccco2)cc1 3.24%
COc1cccc(C(=O)OC(C)CN2CCCC2)c1 (stereo not given) 2.26%
COc1ccc(CCC(=O)N2CCN(S(=O)(=O)c3ccc4ccccc4c3)CC2)cc1 -2.65%
O=C1c2ccccc2C(O)(c2ccccc2)N1C1CC1 (stereo not given) 18.6%
COc1cc(C(=O)OCCCN2CCOCC2)ccc1O 5.32%
COc1cc(C(=O)OCCN2CCOCC2)ccc1O 6.52%
CCNc1nc(SC(C)C(=O)OC)nc(N2CCOCC2)n1 (stereo not given) 2.4%
COc1ccc(N2CS(=O)(=O)/C(=C/N(C)C)C2=O)cc1 9.06%
COCCCNC(=S)Nc1ccc2nc3n(c(=O)c2c1)CCCCC3 -4.36%
Oc1ccc(C=NC2CCCCC2)c(O)c1 21.7%
CCn1c(O)c(C=NC2CCCC2)sc1=S 5.46%
CCOC(=O)N1CCC(N2CC34C=CC(O3)C(C(=O)Nc3ccc(F)cc3)C4C2=O)CC1 (stereo not given) 5.89%
Cc1ccc(N2C(=O)Nc3cc(Cl)c(Cl)cc3N2O)cc1Cl 4.32%
CCN1CCN(CC(=O)Nc2cc(S(=O)(=O)N3CCCCC3)ccc2Cl)CC1 -1.15%
CC(C)(C)n1nnnc1C(c1ccc2ncccc2c1)N1CCC(O)CC1 (stereo not given) -3.23%
CN(C)N1C(N)=C(C#N)C(c2cccc([N+](=O)[O-])c2)C2=C1CC(C)(C)CC2=O (stereo not given) -5.57%
COc1ccc(C)c2sc(N(CCCN(C)C)C(=O)c3ccc(S(=O)(=O)N(C)C)cc3)nc12 -2.34%
CCn1c2ccccc2c2cc(NC(=O)c3cccc([N+](=O)[O-])c3C)ccc21 -6.86%
CCn1c2ccccc2c2cc(NC(=O)c3ccc(C)c([N+](=O)[O-])c3)ccc21 8.31%
C=CCCCN(Cc1ccccc1)S(=O)(=O)c1ccccc1Br -1.22%
COc1ccc(C(=O)COC(=O)c2cccc(-n3cnnn3)c2)c(OC)c1 3.56%
COC(=O)c1cccc(-n2cnnn2)c1 22.2%
CCOC(=O)c1cc(-c2ccc(OC)cc2F)nc2c1c(C)nn2CCC#N 15.4%
CC1=C(C(=O)OCc2ccccc2)C(c2cccs2)N2C(=O)CCSC2=N1 (stereo not given) -5.63%
CCOC(=O)CCn1cnc2ccc([N+](=O)[O-])cc2c1=O 10.2%
Cc1ccc(-c2ccc(=O)n(CCC(=O)N3CCN(c4cccc(C)c4)C(C)C3)n2)cc1 (stereo not given) 1.97%
CCOC(CNC(=O)c1cccc([N+](=O)[O-])c1)OCC 8.25%
O=C1CC(Sc2ncccc2C(=O)O)C(=O)N1 (stereo not given) 5.46%
Cc1cccc2c1NC(=O)C2(O)N1CCCC(C)C1 (stereo not given) 7.4%
C/C(=N\Oc1cccc(F)n1)c1ccc(Cl)cc1Cl -2.41%
CC(C)c1ccc(S(=O)(=O)N2CCN(CC(=O)c3ccc(O)c(O)c3)CC2)cc1 24.8%
O=C(CN1CCN(S(=O)(=O)c2ccc(Br)cc2)CC1)c1ccc(O)c(O)c1 23.1%
CC12CCCC(=O)C1CCC(=Cc1ccco1)C2=O (stereo not given) 2.03%
CC(C)(C)C1C/C(=C/c2ccccn2)C(=O)/C(=C/c2ccccn2)C1 (stereo not given) 2.61%
COc1cc(/C=C2\CC(C(C)(C)C)C/C(=C\c3cc(OC)c(OC)c(OC)c3)C2=O)cc(OC)c1OC (stereo not given) 2.75%
CC1C/C(=C/c2ccncc2)C(=O)/C(=C/c2ccncc2)C1 (stereo not given) 25.8%
CC1C/C(=C/c2ccccn2)C(=O)/C(=C/c2ccccn2)C1 (stereo not given) 19.4%
CCC1C/C(=C\c2cccnc2)C(=O)/C(=C/c2cccnc2)C1 (stereo not given) 9.28%
